Here are results for 17 molecules from paper PMC12136788.

The chains are these.
T1: UNK ZnF1-3 (human, UniProt Q9C0B0 31-174)
T1 sequence: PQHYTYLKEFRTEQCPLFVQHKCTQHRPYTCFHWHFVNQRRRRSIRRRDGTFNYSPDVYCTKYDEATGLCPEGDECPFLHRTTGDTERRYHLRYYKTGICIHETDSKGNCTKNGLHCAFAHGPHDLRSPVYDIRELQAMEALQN

B1: 54500970_54501090_1431_3pUTR_ENSMUSG00000039156_ENSMUST00000071083|mouse|control|control (ssRNA)
RNA: GGGAGUUCUACAGUCCGACGAUCAGCUGCAUCUCAGCAUUUUGCCUCUUAAUAUUGUAGUACUGUACUUCAACUUCGUGUGUUAGCUGAAGCCAUUUCUGUAGUGCGUCAGGGACAGACCAGCUGCUUCUCAGUUCAAACUCCCAACAGAGGAUUGAGCAUCA
B2: chr2:217001844:217001845:+_ENSG00000079246_ENST00000392132|hu_hu|hu_hu_hu_mus_False|18_28 (ssRNA)
RNA: GGGAGUUCUACAGUCCGACGAUCACCAACUUGAGGAUUAGAUCUUUUGUCAUAAGCAUAUCGGACGAUGGCGACCAUGUUUAACUCAUCCAAAGCAUGAACGAGAGAGGAAAGUGCAACUGCAGCUGCCUCAUCAUCCUUUGCCAACAGAGGAUUGAGCAUCA
B3: 7301359_7301479_2013_3pUTR_ENSMUSG00000024764_ENSMUST00000025675|mouse|control|control (ssRNA)
RNA: GGGAGUUCUACAGUCCGACGAUCGACACCCAUGACAGGAAAGCAGUGGUACGCCACUGAAAGGCAUCCCAGGGGUGCCAAGACAGUGGCACGAGUGCCUCAUUGAGGCGGUGAGGGGUGGGGCUCGGGAGAACAGGCAAAGGGCAACAGAGGAUUGAGCAUCA
B4: chr12:39756943:39756944:-_ENSG00000139116_ENST00000544797|hu_mus|hu_hu_hu_mus_False|8_28 (ssRNA)
RNA: GGGAGUUCUACAGUCCGACGAUCGGUUUGGCUGUUACCCCCAAGGGAAUCCUGCAAGAGUCUUGUCAGCUUAGAGUCUCUGUAAGGGACAUGGGUGGCUCUCUUGCUCUUGUCUCCCAAGGCGCUGAUUACAUUGCCAAGAGCCAACAGAGGAUUGAGCAUCA
B5: chr5:128440902:128440903:+_ENSG00000066583_ENST00000173527|hu_mus|hu_hu_hu_mus_True|1_58 (ssRNA)
RNA: GGGAGUUCUACAGUCCGACGAUCUUGAACGGUGCUGCCAAGUCCUUUGGGGUAUUGUUCCGUUAUGAUAACUGGAAUUCCUAAAAUCCGAGCUCCUUGCAACAGUCUCUGUCCCACACUAAUGAUGUCCCCAAAGUACUUGAUCAACAGAGGAUUGAGCAUCA
B6: chr13:48835921:48835922:+_ENSG00000136156_ENST00000378565|hu_hu|FALSE|FALSE (ssRNA)
RNA: GGGAGUUCUACAGUCCGACGAUCGAUAUGGGUUAUACAAAUUAGUAACACAAGUUAUUUCUUAAAUUCCAAACAUUUUCUAAAAUAUUAUUACAGCAGAUGCCUAGGAUAUUAAAACAUAAAGGUGGAAAUCAUUCUCUAAAUCAACAGAGGAUUGAGCAUCA
B7: chr11:69466387:69466388:+_ENSG00000110092_ENST00000227507|hu_hu|FALSE|FALSE (ssRNA)
RNA: GGGAGUUCUACAGUCCGACGAUCACACGUAAAGGAUGGAACCUAAUCCUCUCCCGAGACGCCUCCUUUGUGUUAAUGCCUAUUCUUACAACAGAGAAACAAGUACAUUAAUAUAAAAACGAGUUGAUUAUUGGGGUAUAAAAUCAACAGAGGAUUGAGCAUCA
B8: chr11:69466387:69466388:+_ENSG00000110092_ENST00000227507|hu_hu|motif|central (ssRNA)
RNA: B7 RNA with U80G, A81G
B9: chr1:46159212:46159213:+_ENSG00000159596_ENST00000372025|hu_mus|hu_hu_hu_mus_True|58_58 (ssRNA)
RNA: GGGAGUUCUACAGUCCGACGAUCUCUGAUCCCUCCCAAGAAAGCUAGGAAACCGGCUCCAUAAGCCAUCUGAGUGAAAGCUAAUAUGGGGAUAUAAGACUUUGUUAUUACCAUGAGAAGUGGGGGAGCAGUAAAGGGGAUUAACAACAGAGGAUUGAGCAUCA
B10: chr1:109605286:109605287:-_ENSG00000197780_ENST00000461096|hu_mus|hu_hu_hu_mus_True|78_98 (ssRNA)
RNA: GGGAGUUCUACAGUCCGACGAUCAAGUUUCAGAGUAUUCAGUGAUCACCUCUUUAACAAUUGUAAUCCUUAUUAUAAGCUAAGCAGAAUAAUAAUUUAAUACCGUAAGUGAACUACACACAAAGCCUGAACCGCGAAAAUGGUCAACAGAGGAUUGAGCAUCA
B11: chr2:27445747:27445748:+_ENSG00000084774_ENST00000264705|hu_hu|FALSE|FALSE (ssRNA)
RNA: GGGAGUUCUACAGUCCGACGAUCGGAGGCAGGGUCACCAGGCCCAUUACUUAAGAAGAGACCCUCAUACUCUUGGCUGUCUAGUGCAUGGUCCCAGGGUACCACAGUGACCUCAGCCCCACGCUGGCAGAGGCAUCGGAUCUGCAACAGAGGAUUGAGCAUCA
B12: chr9:95013113:95013114:-_ENSG00000196305_ENST00000443024|hu_hu|hu_hu_hu_mus_False|68_88 (ssRNA)
RNA: GGGAGUUCUACAGUCCGACGAUCCUCAGUCAGAAAGGGCGUGUAAGGAGCCAUAAGUCUGCACAGAGAAAGCAGAACACUGAACAGUGUCUCCAGAGCCAUGACACAGUCUUCCACCCCACUCUCACCCUUUAACCUCCUCCUCAACAGAGGAUUGAGCAUCA
B13: 142899929_142900494_654_CDS_ENSMUSG00000031004_ENSMUST00000033310|mouse|control|control (ssRNA)
RNA: GGGAGUUCUACAGUCCGACGAUCAAGGCCCUUGGCAUACACAAAAGAUCUUCUUGAAGCAGUCAUUUUUGAAGCUUUGGUAUCUUGACCUUCCCCAUCAGGGUCAGCACAGAAGCUAUCUCUUGAGGCUCGCCUUGAUGGUUCCAACAGAGGAUUGAGCAUCA
B14: chr12:111890518:111890519:-_ENSG00000204842_ENST00000389154|hu_hu|FALSE|FALSE (ssRNA)
RNA: GGGAGUUCUACAGUCCGACGAUCUUGGAUGUUACAAGAAAUCAACAUAUAUAUUUUAAAAACAAAAUAAAUGAAAUUCUAGUUUUCUGUGCUUCCAGUUGGUAGAAGCAGUAGAAGGGAGGAGGGAAUUUGGCCUUUCGGUUCCAACAGAGGAUUGAGCAUCA
B15: chr15:57879074:57879075:-_ENSMUSG00000022361_ENSMUST00000070143|mus_hu|FALSE|FALSE (ssRNA)
RNA: GGGAGUUCUACAGUCCGACGAUCCAGCUGUCUGAGUGAGGAAAUCAGCUACAUUGCAGCAUUUUGGAAUUACUAAUAAAGCUAUAGUUAAAAAAUAAAAAGUUUAUAAAAAUGAAAGCAGCAUGCAUAUUCAAGGCUUUUUCACAACAGAGGAUUGAGCAUCA
B16: chr6:136509389:136509390:+_ENSMUSG00000030213_ENSMUST00000032335|mus_hu|FALSE|FALSE (ssRNA)
RNA: GGGAGUUCUACAGUCCGACGAUCAAUAUUAUUAUCAGCUUUAUUUUUCUCAUCCAAUGAGUCUUUACUCUGAAUUUGCUCUAAUUUUUCAUCAGCUCCAUUUUUUUCAAGAAAAUCAUCAUCUUUAUUGCUACUUGGUUCUAUCAACAGAGGAUUGAGCAUCA
B17: chr15:57879074:57879075:-_ENSMUSG00000022361_ENSMUST00000070143|mus_hu|motif|central (ssRNA)
RNA: B15 RNA with U82G, A83G

Substitutions are numbered along the chain they refer to. In all, about 24,000 sequences were measured (“enrichment r”: median about 0.99, highest 2% from about 3.7 on). The sample as a whole holds a higher share of the highest values than the screen did.

This assay has as its target T1, UNK ZnF1-3. The experiment in a line: nsRBNS (natural sequence RNA bind-n-seq); RBNS binding buffer (assumed for nsRBNS): 25 mM Tris pH 7.5, 150 mM KCl, 3 mM MgCl2, 0.01% Triton X-100, 500 ug/ml BSA, 20 U/ml SUPERase-In, 4 C; UNK is unkempt and MSI1 is Musashi-1; names of the RNAs are library labels; protein concentration not given here; high values mean tight binding.
B1 came in with a binding signal of 1.01 enrichment R.

Molecule B2 registered a binding signal of 1.42 enrichment R.

As for B3, the binding signal was 1.24 enrichment R.

As for B4, the binding signal came out at 0.697 enrichment R.

Molecule B5 returned a binding signal of 0.681 enrichment R.

Turning to B6, the binding signal came to 1.52 enrichment R.

B7 showed a binding signal of 5 enrichment R.

Consider B8, for which the binding signal was found to be 4.6 enrichment R.

For the molecule B9, the binding signal worked out at 1.4 enrichment R.

In the case of B10, the binding signal was 0.993 enrichment R.

B11 yielded a binding signal of 1.01 enrichment R.

The molecule B12 returned a binding signal of 1.57 enrichment R.

For the molecule B13, the binding signal was determined as 0.52 enrichment R.

B14 came in with a binding signal of 1.07 enrichment R.

With B15, the binding signal was 7.31 enrichment R.

B16 had a binding signal of 0.334 enrichment R.

For B17, the binding signal was determined as 6.18 enrichment R.
